Assay outcomes from PubChem.
A selection: hits, their analogues and other compounds. The true share with any hit is near 1.1%.
BJeLR viability: MLPCN primary cell-based screen for lethality selective to Ras in HRASV12 cells; BJeLR (HRASV12) viability, CellTiter-Glo ATP luminescence, 48 h; inhibition, % (concentration not given with the values); actives 0.17% (n = 300,000); AID 1554, 2009; in the data active means inhibition above about 50%
Mtb BioA inh: M. tuberculosis BioA enzyme inhibitors, primary screen, biochemical, plate reader, single point, HTS; actives 0.096% (n = 360,000); inhibition, % at 9.99 µM; purified M. tuberculosis BioA enzyme; in the data active means inhibition above about 40%
Mtb bLac sens: beta-lactam sensitization of Mtb H37Rv, H37Rv. actives 0.27% (n = 330,000). inhibition, % at 25 µM. AID 434955, 2010. M. tuberculosis H37Rv growth with meropenem, percent inhibition; call rule not given here;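 further: growth measured after seven days incubation then overnight dye step; 0% = bacteria only wells and 100% = bacteria with antibiotic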
RecA intein inh: Mtb RecA intein splicing inhibitors, primary screen, biochemical, fluorescence, HTS | Protein RecA (Mycobacterium tuberculosis (strain ATCC 25618 / H37Rv)), P9WHJ3 | cell-free RecA intein splicing | inhibition, % (test concentration not listed) | actives 0.75% (n = 290,000); in the data active means inhibition above about 30%;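 further: 0% = vehicle wells and 100% = reference inhibitor control wells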
Yp Topo-I inh: Yersinia pestis topoisomerase I inhibitors, primary screen, biochemical, cleavage product accumulation, plate reader, single point; DNA topoisomerase I (Yersinia pestis CO92); Y. pestis Topo-I cleavage product accumulation; activity, % at 10 µM; actives 0.064% (n = 360,000); AID 504884, 2011; in the data active means activity above about 50%, passing the limit was not always enough
CCHF vOTU inh: CCHFV vOTU protease inhibitors, primary screen, biochemical, Pep-AMC substrate, fluorescence; Crimean-Congo hemorrhagic fever virus L polyprotein viral ovarian tumor (vOTU) protease …; inhibition, % at 11.5 µM; actives 0.55% (n = 370,000); AID 651958, 2012; in the data active means inhibition above about 30%; further: 0% = vehicle wells with enzyme and 100% = no enzyme wells
The depositor's hits bear a star; · = no result shown.

SMILES	BJeLR viability	Mtb BioA inh	Mtb bLac sens	RecA intein inh	Yp Topo-I inh	CCHF vOTU inh
COc1ccc(C(=O)N/N=C(\C)c2ccccn2)cc1OC	74.4*	-1.8	99.0	1.5	-1.3	5.5
Cc1ccc2nc(Cl)c3nnnn3c2c1	23.6	-4.7	100.3	78.7*	-1.0	·
COCC(=O)Nc1ccc2c(c1)C(=O)N(C)C[C@@H](OC)[C@H](C)CN(C)[C@H](C)CO2	·	-5.8	·	·	·	·
CCc1nc2c(OCCC3CCCCC3)cccn2c1N(C)C(=O)c1ccc(OC)cc1	·	-0.7	·	·	27.9	20.6
COc1ccccc1NC(=O)N[C@H]1CC[C@@H](CCn2cc(-c3cccnc3)nn2)O[C@H]1CO	·	33.5	·	·	·	·
Cc1ccc(NS(=O)(=O)c2ccc(NC(=O)CN(c3cc([N+](=O)[O-])ccc3C)S(C)(=O)=O)cc2)c(C)c1	65.0*	0.2	95.4	7.0	-5.3	14.3
C[C@H](CO)N1C[C@H](C)[C@H](CN(C)CC2CCCCC2)OCCCC[C@H](C)Oc2ccc(NC(=O)NC3CCCCC3)cc2C1=O	·	-0.3	·	·	·	·
Cc1cccc(Cn2c(N3CCCCC3C)nc3c2c(=O)[nH]c(=O)n3C)c1 (stereo unspecified)	12.0	1.1	3.2	0.1	18.3	29.8*
Cn1c(=O)[nH]c(=O)c2c1nc(N1CCCCCC1)n2Cc1cccc2ccccc12	-11.2	·	-5.2	-0.3	63.4*	13.5
COCC#Cc1cnc2c(c1)C(=O)N([C@@H](C)CO)C[C@H](C)[C@H](CN(C)C(=O)c1cccc(F)c1)O2	·	2.6	·	·	·	·
CN1CCN(C(=O)C[C@H]2CC[C@H]3[C@@H](COC[C@H](O)CN3C(=O)Cc3ccccc3)O2)CC1	·	-4.1	·	·	·	·
N#Cc1ncc(-c2ccc3c(c2)OCCOCCOCCOCCO3)nc1C#N	-1.0	0.9	100.0	35.6*	-2.0	4.9
COCC(=O)Nc1ccc2c(c1)C(=O)N(C)[C@@H]1CC[C@H](CC(=O)NCCc3ccncc3)O[C@@H]1CO2	·	-4.3	·	·	·	·
[O-]c1ccccc1-[n+]1c(-c2ccccc2)cc(-c2ccccc2)cc1-c1ccccc1	63.2*	0.6	100.0	15.4	8.4	6.2
CCCCC/C=C/C1=CC(=O)C[C@H](c2ccc3c(c2)OCO3)C1	·	2.4	1.7	·	62.8*	7.8
CCOC(=O)c1nnc(-c2cccs2)nc1Oc1ccc(Cl)cc1	-1.5	-0.2	79.7	38.2*	10.2	12.8
CNC(=O)c1nnsc1S(=O)(=O)c1ccc(Cl)cc1	12.9	-0.2	·	39.8*	6.6	0.6
COc1ccc(/C=N\NC(=O)c2cccc(F)c2)cc1COc1ccccc1	54.4*	·	-2.0	2.6	-3.1	0.3
COc1ccc(Br)cc1[C@H]1[C@@H]2C=CCC[C@@]2(C)C(=O)N1Cc1ccccc1	5.5	-1.4	2.6	31.9*	-5.0	2.4
COc1ccc(/C=N/NC(=O)c2[nH]c3ccc(Br)cc3c2-c2ccccc2)c(C(=O)O)c1OC	-3.6	2.0	66.5	7.8	8.2	4.0
CCC1=Nc2cc(C(=O)NCCCN3CCOCC3)ccc2Sc2ccccc21	1.3	-0.2	-0.8	-0.7	25.1	-10.4
COc1ccc(OCC(=O)OCC(=O)NC2CCCCC2C)cc1 (stereo unspecified)	·	-0.4	0.3	·	-3.2	0.1
CSc1nc(-c2ccco2)nn1C(=O)Cc1ccccc1	2.7	-1.6	-5.4	2.6	6.8	5.0
COc1ccc(C=C2C=C(C(C)(C)C)C(=O)C(C(C)(C)C)=C2)cc1OC	79.9*	-0.8	100.4	7.9	-4.2	3.3
O=C(Nc1ccn(CCCN(CCCn2ccc(NC(=O)OCc3ccccc3)nc2=O)CCc2cc3ccccc3[nH]2)c(=O)n1)OCc1ccccc1	·	-1.3	·	·	77.0*	12.0
CCN1C/C(=C/c2ccc(OC)c(O)c2)C(=O)/C(=C/c2ccc(OC)c(O)c2)C1	55.4*	·	-1.9	1.7	9.0	-8.9
CN(C)C(=O)C[C@@H]1CC[C@@H]2[C@H](COC[C@H](O)CN2C(=O)C2CCCC2)O1	·	-1.5	·	·	·	·
Cc1ccccc1S(=O)(=O)N1C[C@@H](O)COC[C@@H]2O[C@@H](CC(=O)N3CCCCC3)CC[C@H]21	·	-1.3	·	·	·	·
